Measured values as given in PubChem BioAssay AID485284 (NMMLSC, 2010).
Entries with a potency or affinity are not part of this list.

Assay: inhibitors of CD8+ T cell–vesicle binding, dose response, mouse 2C CD8+ T cells, flow cytometry (AID 485284);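 further: drosophila derived vesicles carrying Ld MHC with QL9 peptide plus B7-1 and ICAM-1; vesicle binding seen as anti-B7-1 PE fluorescence on CD8 gated cells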
Settings: 2C mouse CD8+ T cell-exosome binding; at 45 µM (top of the series)
Work on `O=C(NCCC1=CCCCC1)C(=O)NCC(c1ccco1)N1CCN(c2ccccc2F)CC1` (stereo not drawn) yielded a binding remaining, % of control of 136%. `CC(=O)Nc1ccc(S(=O)(=O)NC2CCSc3ccccc32)cc1` (stereo not drawn) gave a binding remaining, % of control of 273%. Molecule `Cn1c(CNC(=O)CNC(=O)c2ccc(F)cc2)cc(=O)n(C)c1=O` has a binding remaining, % of control of 99.6%. With `COc1ccc(C(O)c2coc3ccc(O)c(CN(C)C)c23)cc1` (stereo not drawn) the binding remaining, % of control was 113%. Work on `COc1ccccc1C(=O)COC(=O)C1CCN(S(=O)(=O)c2ccc(C)c(C)c2)CC1` yielded a binding remaining, % of control of 24.2%. Molecule `O=C(OCC(=O)N1CCN(C(=O)c2ccco2)CC1)c1ccccc1Cc1ccccc1` has a binding remaining, % of control of 73%. `Cc1c(C)c2c(OCC(=O)NCC(O)c3ccccc3)cc3c(c2oc1=O)CCC(C)(C)O3` (stereo not drawn) gave a binding remaining, % of control of 72.4%. For `O=C(NC(=S)NCc1ccco1)c1ccc(Br)cc1`, the binding remaining, % of control was 136%. For `NC(=O)CCS(=O)(=O)CCN1CCN(S(=O)(=O)c2ccc3c(c2)CCC3)CC1`, the binding remaining, % of control was 170%. `O=C(NC(=S)Nc1nc(-c2ccccc2)cs1)c1cccs1` showed a binding remaining, % of control of 173%. Molecule `CCN1CCN(c2ccc(NC(=O)c3cc4ccccc4cc3OC)cc2C)CC1` has a binding remaining, % of control of 128%. Molecule `CCOC(=O)c1cn(CC)c2cc(Cl)c([N+](=O)[O-])cc2c1=O` has a binding remaining, % of control of 128%. In the case of `Cc1cccc(NC(=O)CN2C(=O)N/C(=C\c3ccc(N4CCOCC4)cc3)C2=O)c1`, the binding remaining, % of control is reported as 142%. With `COc1ccccc1NC(=O)Cn1cnc2sc(C)c(S(=O)(=O)N3CCCCC3)c2c1=O` the binding remaining, % of control was 115%. Work on `CCOc1ccc(C(=O)NNC(=O)CN2C(=O)C3CC=CCC3C2=O)cc1OC` (stereo not drawn) yielded a binding remaining, % of control of 194%. For `O=C(COC(=O)C1(c2cccc(F)c2)CCCC1)NCc1ccc2c(c1)OCO2`, the binding remaining, % of control was 72.1%. With `COc1ccc(-c2cc(CNS(=O)(=O)c3ccc(NC(C)=O)cc3)on2)cc1` the binding remaining, % of control was 101%. Work on `COC(=O)CN1C(=S)N(C)C(=O)C1CC(=O)Nc1ccccc1` (stereo not drawn) yielded a binding remaining, % of control of 123%. Work on `COc1cc(CNCc2cccnc2)ccc1OCC(=O)NC1CCCCC1` yielded a binding remaining, % of control of 128%. Work on `CCOC(=O)c1c(N2C(=O)CC(Sc3ccccc3C(=O)O)C2=O)sc2c1CCCC2` (stereo not drawn) yielded a binding remaining, % of control of 41.4%. Work on `CS(=O)(=O)c1cccc(-c2csc(N3CCC(C(N)=O)CC3)n2)c1` yielded a binding remaining, % of control of 150%. Molecule `CC(C)(C)NC(=O)COc1ccc(CNCc2cccnc2)cc1` has a binding remaining, % of control of 90.5%. In the case of `CC1=C/C(=C(\c2ccc(O)c(C)c2)c2ccccc2S(=O)(=O)O)C=CC1=O`, the binding remaining, % of control is reported as 138%. Work on `COc1ccc(NC(=O)COC(=O)c2cc(Cl)ccc2O)cc1S(=O)(=O)N1CCCCC1` yielded a binding remaining, % of control of 75.3%. Work on `COc1ccc(CC(=O)OCC(=O)N2CCN(S(=O)(=O)c3ccc(C)cc3C)CC2)cc1` yielded a binding remaining, % of control of 102%. Work on `O=C(Nc1ccccc1F)C1CCCN(S(=O)(=O)c2cccc3cccnc23)C1` (stereo not drawn) yielded a binding remaining, % of control of 105%. `O=C(Cn1cc2c(n1)CCCC2)NCc1ccccn1` showed a binding remaining, % of control of 106%. In the case of `C=CCN(c1ccc(Br)cc1C(=O)OC)S(C)(=O)=O`, the binding remaining, % of control is reported as 115%. In the case of `NC(=O)C1CCN(c2nc(-c3cc4ccccc4o3)cs2)CC1`, the binding remaining, % of control is reported as 44.2%. `O=C(NCCc1nc2ccc(Cl)cc2[nH]1)C1CCC(=O)N(Cc2cccc(F)c2)C1` (stereo not drawn) gave a binding remaining, % of control of 110%. In the case of `O=C(/C=C/c1ccccc1Cl)NCCc1ccccc1`, the binding remaining, % of control is reported as 116%. For `Cc1c(NS(=O)(=O)CC23CCC(CC2=O)C3(C)C)c(=O)n(-c2ccccc2)n1C` (stereo not drawn), the binding remaining, % of control was 21%. Molecule `CCOc1ccc(CCNC(=O)c2cccc(-n3cnnn3)c2)cc1OCC` has a binding remaining, % of control of 164%.
